The list is not random: actives were taken first. Their share in the collection is about 1.5%.
EBV gp42 block = Epstein-Barr virus gp42 inhibitors, primary screen, biochemical, uHTS, fluorescence polarization; Glycoprotein 42 (Epstein-Barr virus (strain AG876)), Q1HVG2; inhibition, % (tested at 21.74 µM); 220,000 tested, 0.42% active; Fluorescence polarization binding assay, mP read-out; in the data active means inhibition above about 50%
Target sequence (Q1HVG2 whole entry, looked up): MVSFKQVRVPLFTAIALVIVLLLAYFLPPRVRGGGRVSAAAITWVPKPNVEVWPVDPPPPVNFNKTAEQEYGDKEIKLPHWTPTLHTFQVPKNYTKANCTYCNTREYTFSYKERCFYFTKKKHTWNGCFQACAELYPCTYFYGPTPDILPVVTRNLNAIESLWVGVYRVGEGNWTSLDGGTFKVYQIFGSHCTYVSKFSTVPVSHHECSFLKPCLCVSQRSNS
E coli Lon inh = inhibitors of E. coli Lon protease, primary screen, biochemical, fluorescence polarization | P0A9M0 | purified E. coli Lon protease | inhibition, % at 7.94 µM | 360,000 tested, 0.42% active; in the data active means inhibition above about 13%, passing the limit was not always enough;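 further: 0% = enzyme with probe and DMSO and 100% = no enzyme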
GLD-1 RNA inh = GLD-1/TGE RNA complex disruptors, primary screen, biochemical, fluorescence polarization. AID 2280, 2010. 320,000 tested, 0.44% active. purified GLD-1 + fluorescein TGE RNA. inhibition, % at 5.96 µM. Female germline-specific tumor suppressor gld-1 (Caenorhabditis elegans), Q17339;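 active means percent inhibition above a per-plate cutoff, the plate mean of test compounds plus 3 SD, cut at about 30% in these data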;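 further: 0% = DMSO wells with GLD-1 and probe and 100% = wells lacking GLD-1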
Target sequence (Q17339 whole entry, looked up): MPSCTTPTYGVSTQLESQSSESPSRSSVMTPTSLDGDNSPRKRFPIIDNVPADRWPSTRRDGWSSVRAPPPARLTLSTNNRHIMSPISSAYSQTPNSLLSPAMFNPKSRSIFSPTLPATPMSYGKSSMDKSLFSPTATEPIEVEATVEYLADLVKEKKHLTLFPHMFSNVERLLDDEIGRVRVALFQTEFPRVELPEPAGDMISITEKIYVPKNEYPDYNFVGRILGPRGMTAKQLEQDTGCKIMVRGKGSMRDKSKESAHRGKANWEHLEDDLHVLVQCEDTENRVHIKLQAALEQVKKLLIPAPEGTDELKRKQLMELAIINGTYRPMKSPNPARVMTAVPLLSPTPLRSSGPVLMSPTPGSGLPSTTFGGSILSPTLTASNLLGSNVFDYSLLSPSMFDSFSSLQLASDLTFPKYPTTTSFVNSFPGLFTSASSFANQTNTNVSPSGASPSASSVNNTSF
Bcl-xL primary = inhibitors of human Bcl-xL, primary screen, biochemical, fluorescence polarization, HTS. Bcl-2-like protein 1 (Homo sapiens), Q07817. GST-Bcl-xL / FITC-Bim BH3 peptide fluorescence polarization. inhibition, % at 10.9 µM. 320,000 tested, 0.7% active. AID 2129, 2009;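 active means inhibition above the mean of all tested compounds plus 3 SD, cutoff set per campaign, cut at about 30% in these data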;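 further: 0% = DMSO wells and 100% = unlabeled Bim-BH3 peptide competitor; inhibitors lower millipolarization by displacing the labeled peptide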
MEX-5 binding = MEX-5 zinc finger RNA-binding disruptors – biochemical, C. elegans, fluorescence polarization, MLPCN library, primary screen; 300,000 tested, 0.38% active; MEX-5/FITC-TCR2 RNA binding; hits give low values; activity score (negative = inhibition of binding), % at 10 µM; Zinc finger protein mex-5 (Caenorhabditis elegans), Q9XUB2;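 active means inhibition past about -25% in most replicates, and total fluorescence under double the plate's negative control median, limit read from the data; inconclusive means replicates evenly split on the limit, or fluorescence at least double controls; inactive means too little inhibition in most replicates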;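 further: 0% = DMSO and -100% = 5 µM competing unlabeled TCR2 RNA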
MCL1-BIM inh = inhibitors of MCL1 binding to BIM-BH3, primary screen, biochemical, fluorescence polarization. GST-MCL1 / FITC-Bim-BH3 fluorescence polarization. 320,000 tested, 0.68% active. Induced myeloid leukemia cell differentiation protein Mcl-1 (Homo sapiens), Q07820. inhibition, % at 10.9 µM;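 active means inhibition above the mean inhibition of all tested compounds plus 3 SD, set per campaign, cut at about 40% in these data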;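 further: 0% = DMSO wells and 100% = unlabeled Bim-BH3 peptide control; higher means more loss of mP so more displacement of Bim peptide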
BCLXL inh confirm = Bcl-xL inhibitors blocking Bim BH3 binding, confirmation, counter-screen for MCL1 inhibitor project, biochemical, fluorescence polarization; shares compounds with MCL1-BIM inh; AID 2166, 2009; GST-Bcl-xL / FITC-Bim BH3 peptide FP binding; 1,700 tested, 54% active; inhibition, % at 10.9 µM;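 active means inhibition above a cutoff equal to the mean inhibition of all tested compounds plus 3 SD, cut at about 30% in these data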;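 further: 0% = DMSO wells and 100% = unlabeled Bim BH3 control peptide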
MCL1 BIM confirm = inhibitors of MCL1 binding to BIM-BH3, confirmation, biochemical, fluorescence polarization, triplicate; shares compounds with MCL1-BIM inh; GST-MCL1 / FITC-Bim-BH3 fluorescence polarization; inhibition, % at 10.9 µM; 1,700 tested, 61% active; AID 2168, 2009;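 active means inhibition above the average of all tested compounds plus 3 SD, cut at about 40% in these data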;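 further: 0% = DMSO wells and 100% = unlabeled Bim-BH3 control peptide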
* marks the source's active call; other numbers are inactive results; ? = inconclusive; . = no result given.

SMILES | EBV gp42 block | E coli Lon inh | GLD-1 RNA inh | Bcl-xL primary | MEX-5 binding | MCL1-BIM inh | BCLXL inh confirm | MCL1 BIM confirm
CN1CCN(/N=C/c2c3ccccc3c(Cl)c3ccccc23)CC1 | 20.7 | 1.7 | 77.1* | 110.6* | -0.7 | 127.2* | 22.4 | 27.2
O=C(O)c1ccc2c(c1)C(=O)/C(=C\c1ccco1)C2=O | 11.5 | 10.2 | 27.0 | 40.7* | ? | 63.9* | 25.1 | 26.4
Cc1ccc(NC2CCCN(C(=O)CCC3=NNC(=O)CC3)C2)cc1C (centres undefined) | . | 2.6 | 0.1 | -2.6 | -0.7 | -1.1 | . | .
CCC(=O)Nc1sc2c(c1C(N)=O)CCN(Cc1ccccc1)C2 | . | -15.8 | 18.3 | 14.0 | -7.6 | 11.1 | . | .
CSc1nnc(N2C(=O)C(O)=C(C(=O)c3ccco3)C2c2ccccc2F)s1 (centres undefined) | . | -1.2 | 86.3* | 69.5* | 2.0 | 79.8* | 25.0 | 25.3
COc1ccc2c(c1)N(S(=O)(=O)c1ccccc1)CCC2=O | -7.2 | 1.0 | -8.3 | 3.0 | -0.7 | 7.4 | . | .
O=[N+]([O-])c1c(NCCCO)cc(SCc2ccco2)c2nonc12 | -5.9 | 12.7 | 5.1 | 31.4* | -5.6 | 59.3* | 13.9 | 12.3
Cc1ccc(S(=O)(=O)c2cc3c(=O)n4ccccc4nc3n(C3CCCCC3)c2=N)cc1 | . | -0.8 | 2.2 | 3.0 | -2.4 | 1.2 | . | .
CCC1(C(=O)OC)NC(c2ccccc2OC)C2C(=O)N(C)C(=O)C21 (centres undefined) | -28.4 | -1.7 | 10.6 | 58.2* | -2.1 | 58.2* | 3.1 | -3.4
CCCCCCc1nc(C(N)=O)c2[nH]c(=O)n(-c3ccc(OCC)cc3)c2n1 | . | 0.4 | 4.3 | -0.9 | 1.5 | -4.0 | . | .
O=C1CC(c2ccc(O)c(O)c2)Oc2c1ccc(O)c2O (centres undefined) | -0.9 | -8.9 | 5.8 | 15.3 | . | 70.3* | 20.4 | 77.7*
Cc1ccc2nc3c(cc(C(=O)NCc4ccco4)c(=N)n3Cc3ccco3)c(=O)n2c1 | -6.5 | -2.8 | -0.1 | 30.0 | -1.7 | 57.7* | 13.0 | 7.1
CC(C)c1cc(C(C)C)c(S(=O)(=O)NC(c2ccccn2)C23CC2C3)c(C(C)C)c1 (centres undefined) | . | -1.0 | . | . | . | . | . | .
Fc1ccc(-[n+]2nc(Nc3ccccc3)sc2-c2ccc(OCc3ccccc3)cc2)cc1 | . | -3.2 | -0.7 | -5.5 | 4.8 | -0.8 | . | .
N#Cc1c(SCC(=O)Nc2nc3ccccc3s2)sc2c(O)cc(=O)[nH]c12 | . | -14.2 | 1.3 | 30.6* | . | 57.3* | 26.4 | 71.6*
CC(CC(=O)Nc1nnc(C(C)(C)C)s1)c1ccccc1 (centres undefined) | . | 4.6 | 5.2 | 1.3 | 3.4 | 7.2 | . | .
Cc1cc2nc3ccc(N(C)C)cc3nc2cc1N | . | 20.8 | 41.0* | 120.1* | -28.0* | 125.7* | 127.7* | 143.5*
c1ccc(CNc2ccccn2)cc1 | . | 1.4 | -0.5 | 5.4 | -0.9 | 6.8 | . | .
CSc1nnc(N2C(=O)C(O)=C(C(=O)c3ccco3)C2c2ccccc2)s1 (centres undefined) | . | -2.3 | 54.3* | 54.0* | -39.8* | 53.5* | 54.2* | 69.6*
O=C(Nc1ccc(F)cc1)c1nc2c(nnn2Cc2cccc3ccccc23)c(=O)[nH]1 | -2.6 | -3.1 | -2.1 | 6.3 | 1.8 | 7.0 | . | .
CCN1CCc2c(sc(NC(=O)Nc3ccc(Cl)c(Cl)c3)c2C(N)=O)C1 | 18.3 | -268.6 | -34.3 | 39.8* | . | 86.7* | 54.2* | 56.0*
COc1ccc(-n2c(Cc3cc(=O)[nH]c(=O)[nH]3)nnc2SCC(=O)NC2CCCC2)cc1 | 6.1 | 5.7 | 17.2 | 7.7 | -2.0 | 10.2 | . | .
CCC1(CC)SCCNC1=O | . | 4.2 | . | . | . | . | . | .
N#Cc1c(SCC(=O)Nc2nc3ccc(Br)cc3s2)sc2c(O)cc(=O)[nH]c12 | . | -26.6 | -8.1 | 19.4 | -2.1 | 47.8* | 22.8 | 54.1*
Cc1ccc(OCCSc2nc3ccccc3n2CCC(=O)O)c(C(C)C)c1 | . | -6.4 | . | . | . | . | . | .
SMILES | EBV gp42 block | E coli Lon inh | GLD-1 RNA inh | Bcl-xL primary | MEX-5 binding | MCL1-BIM inh | BCLXL inh confirm | MCL1 BIM confirm
NC(=O)c1c(NC(=O)C2CC=CCC2C(=O)O)sc2c1CCCCC2 (centres undefined) | . | 1.4 | 2.1 | 27.0 | -0.2 | 40.8* | 19.6 | 20.3
COc1ccc(S(=O)(=O)N2CCOCC2)cc1NC(=O)C1COc2ccccc2O1 (centres undefined) | . | 7.9 | 0.2 | 1.8 | 3.6 | 4.9 | . | .
COc1ccccc1N(CC(=O)NCc1ccco1)S(=O)(=O)c1ccc(C)cc1 | . | -7.9 | -1.1 | 11.2 | -1.8 | 46.7* | 33.1* | 79.0*
COc1ccc(/C=N/NC(=O)c2ccc(N(C)S(=O)(=O)c3ccccc3)cc2)cc1OC | -4.4 | 4.5 | -1.3 | 12.8 | 2.4 | 11.7 | . | .
C[C@H](C(=O)NCc1ccccc1)C(=O)c1ccccc1 | . | -8.0 | -3.9 | 1.0 | -2.5 | -3.0 | . | .
CNC(=O)c1cc(C(=O)c2ccc(C(F)(F)F)cc2F)c[nH]1 | -20.6 | 1.1 | 2.2 | 3.8 | 0.5 | 65.8* | 2.2 | 5.7
CCN(CCn1cccn1)C(=O)CC1C(=O)NCCN1CCc1ccccc1 (centres undefined) | . | 2.7 | 7.6 | 15.8 | -2.3 | 16.1 | . | .
Cc1nn2cc(-c3ccc(-c4ccccc4)cc3)nc2s1 | -2.4 | -2.2 | -0.8 | -1.7 | -0.7 | -3.0 | . | .
COc1ccc2c(c1)CCN1C2CCN2C(=O)CCC21 (centres undefined) | 8.5 | 3.6 | 21.5 | 45.0* | -6.0 | 56.1* | 18.9 | 16.1
CCOc1ccc(N2CSC3=C(C#N)C(c4ccco4)CC(=O)N3C2)cc1 (centres undefined) | 9.2 | -3.7 | 19.3 | 28.4 | 0.2 | 77.7* | 24.6 | 62.8*
CC(C)OC(=O)c1c2c(n3ccccc13)C(=O)c1ccccc1C2=O | 87.6* | -2.5 | -6.9 | 88.9* | -30.5* | 122.2* | 135.8* | 151.2*
O=C(CSc1nc2ccccc2s1)NNC(=S)Nc1ccc(Cl)cc1 | 0.6 | -3.7 | -0.7 | 6.7 | -2.6 | 43.0* | 14.2 | 12.8
CSc1nc(N)nc(C(C)C)n1 | -15.2 | -0.2 | 0.0 | 6.9 | 0.4 | 66.4* | 11.6 | 18.7
